# Reference: the supplement of paper PMC6555819
# Key:
# Assay in all cases: PBM binding z-score (relative to random genomic background probes); higher = stronger binding; sequences stand for … in GC…GCGATTGACAGCGTAGAATGAAGG
# [1] = test system: RARb homodimer (NR concentration 270 nM)
# Procedure, shortened: (§1)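 Ligand-free nuclear receptor dimers were bound for 1 h to custom Agilent 4×180K protein-binding microarrays. Detection used antibodies against each partner (one per run). Binding z-scores rest on regression-normalized fluorescence, with random background probes as the reference.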
# [2] = test system: RARg:RXRa (NR concentration 270 nM, RXRa partner concentration 90 nM)
# Procedure, shortened: as §1
# [3] = test system: RARg homodimer (NR concentration 270 nM)
# Procedure, shortened: as §1
# [4] = test system: RXRa DBDmut IVT, anti-RXR (DBD mutation: RXRa K156A/R161A, NR concentration 90 nM)
# Procedure, shortened: as §1
# [5] = test system: RXRa homodimer (NR concentration 180 nM)
# Procedure, shortened: as §1
# [6] = test system: THRa:RXRa (NR concentration 90 nM, RXRa partner concentration 90 nM)
# Procedure, shortened: as §1
# [7] = test system: THRa homodimer (NR concentration 90 nM)
# Procedure, shortened: as §1
# [8] = test system: VDR homodimer (NR concentration 270 nM)
# Procedure, shortened: as §1
Sequence,PBM binding z-score [1],PBM binding z-score [2],PBM binding z-score [3],PBM binding z-score [4],PBM binding z-score [5],PBM binding z-score [6],PBM binding z-score [7],PBM binding z-score [8]
ATCGAAAGGTCGAGGTGGGTATAGAGAAAGGGAA,3.07,4.26,4.29,1.35,4.24,2.64,0.668,1.09
TAGCCTAGGTCGTTGGGCCAGTATAGTACGCATC,0.513,0.529,0.698,0.311,0.61,0.621,0.0467,0.0773
TCTAGCAGGCCAGCGGGTCACTCAAGAGGTACGG,2.01,2.14,1.56,0.000361,1.77,1.42,-0.34,-0.133
GCATATAGTTAATACAAGGTGAAAGTCCGATTGT,0.847,0.222,0.365,0.966,0.312,2.89,1.18,-0.0676
ACTATTAGTAGACTTAGGGCAACCGATACGACGC,0.674,0.363,0.941,0.409,0.292,0.596,0.558,0.227
CGTCAAAGTGCAACTAAGGTAACGTAAAGCACGC,1.18,1.58,1.59,1.13,0.815,4.99,1.18,0.128
CGAACTAGATCAAGGACAGTGAATCTCCGCACGC,0.0367,-0.32,0.287,0.258,-0.168,1.22,1.24,-0.103
TCGAGTAGGTTACCAATGGGGCACTCAGCTTTCT,0.601,1.21,0.434,0.0606,0.428,0.0127,-0.648,-0.704
TAGCCTAGGTCATTGGTCCAGTATAGTACGCATC,2.86,3.61,3.82,1.98,2.74,2.84,1.47,1.51
CAGCCTAGGTCAAGGCCAGTATAGGAGGAACGTT,3.01,4.16,4.9,0.701,2.75,2.75,0.86,0.353
CCGACTGGGGCAAGGTTATCATAACGCACAGCCA,1.27,1.03,1.08,0.0521,1.12,1,0.224,0.128
AATTCAGGGTCATCGTAGGCCAGAGTACGCACAG,3.87,6.21,5.46,3.82,7.13,4.78,2.24,4.01
CGAACTAGGTCATTTACAGGACAGTGAATAGTAA,2.66,4.82,4.09,2.58,2.38,2.89,0.896,1.75
CCGACTGGGGCAGAAAGGTTACGATACCATCCGG,2.38,1.96,1.37,-0.562,2.09,1.15,-0.229,-0.0227
ATCGAAAGGTCGAGGTGAATATAGAGAAAGGGAA,2.88,4.52,4.51,0.922,4.65,2.95,0.862,0.0536
AGTTAAAGTTCATCTAGGTAACGTAAGATATGCT,3.84,5.06,5.65,4.63,4.14,3.21,0.583,5.32
TCTTGTATATCAAAGGTTAAGAAAGCCGAAGCCT,1.82,1.98,1.32,0.935,2.92,1.58,0.181,0.26
TCATATTGGTAAAAGGTGAAAGTCGGTGTGGTAA,2,1.24,0.709,1.66,1.99,1.62,0.665,0.829
CCTGACAGGTGAGAAGGTAACTCAGCCTCGATTA,0.33,0.701,0.393,-0.0911,0.509,0.346,-0.0701,-0.656

Sequence,PBM binding z-score [1],PBM binding z-score [2],PBM binding z-score [3],PBM binding z-score [4],PBM binding z-score [5],PBM binding z-score [6],PBM binding z-score [7],PBM binding z-score [8]
AGAATGAGGTTATTAAGATCACGGAATTGCGGTC,0.99,1.37,1.01,2.19,2.01,2.42,0.72,1.73
AGAAAGAGGTTAAGATCAGGGAAACAGAATACAT,1.42,2.54,1.86,0.244,2.82,2.02,0.45,0.57
CGAACGAGGGCACGAGTTGATAGCAAATGCCGAT,1.05,1.8,1.98,2.18,1.49,1.84,0.134,1.58
TCTAGCAGGCCTGAGGGTCACTCAAGAGGTACGG,2.52,2.29,1.53,0.198,2.59,1.75,-0.278,0.36
TGTCAAAGTTCAAAGGTAACGTAAGTATCCACAC,3.82,6.28,6.19,4.36,7.27,3.53,0.176,4.04
AGAACGAGGGCACGCTGAGTTGATATCAGAGTAG,1.18,2.05,2.32,2.08,1.32,1.89,-0.269,1.71
AGTCAAAGTTCATCTAGGTAACGTACGATATGCT,3.93,5.49,5.82,4.69,4.69,3.28,0.448,5.04
CCTACTGGCCCAAAGGTCATTGATTCCAATGCTC,4.89,4.89,4.36,1.06,5.05,3.3,0.916,2.14
AGAATGAGGTTAAGATCAGGTAAACAGAATACAT,0.989,2.66,1.76,1.17,2.81,3.55,1.36,0.461
ACTATTAGTTGAGACGCGGGCAACCGATAGGTTG,-0.0528,0.00918,0.268,0.153,-0.256,-0.0691,-0.769,0.135
TCATATAGGTAATACGGGTGAAAGTCGGCATCTA,0.258,0.35,0.383,1.33,0.921,0.697,0.103,0.0658
GCTATTAGTTGAAAGGGCATCCGAATGATTCTCG,1.52,1.04,0.981,1.01,1.15,0.356,-0.145,0.425
TAGCCAAGGTCATTGGGCCAGTATAGTACGCATC,4.21,5.55,5.5,3.08,5.46,4.06,2.04,3.47
GGAACGAGGGCAATGTTGATAGCATCTGTCGACG,0.983,1.08,1.66,1.93,0.843,0.966,-0.016,0.72
AGAACGAGGGCACGCTGAGTGGATAGCAGAGTAG,0.942,1.87,2.16,1.48,1.47,1.66,-0.0727,0.664
ATCTCTACGTAACCAAGTTCAGTGAATGCCGAAC,1.18,0.251,0.741,0.846,0.369,0.592,0.325,2.27
CAAACTAGGTCCCCGGAAGGTCAAAGTCCGCATG,4.26,4.15,3.32,0.0846,3.49,2.91,1.33,2.2
CTACCAAGGTGCACAAGGTCGTTGATTACTATTC,1.71,1.29,0.782,1.8,1.42,2.14,1.21,2.73
ATATGTACGTTAGCTGGGGTCATTCAGACTAGGC,3.2,3.67,2.5,2.23,5.37,4.01,3.2,5.16

Sequence,PBM binding z-score [1],PBM binding z-score [2],PBM binding z-score [3],PBM binding z-score [4],PBM binding z-score [5],PBM binding z-score [6],PBM binding z-score [7],PBM binding z-score [8]
TCATAAAGGTAAATGCTAGGTGAAAGTCCGATCT,0.719,1.03,0.541,1.87,1.05,2.03,0.511,0.333
TCTTGTAGATTAAAGGTTAAGAAAGCCGAAGCCT,1.05,1.04,0.588,0.892,1.99,1.09,-0.228,0.123
GCTAGAAGGCCATTTGGGTCACTCAATGACGGGC,2.47,1.61,2.24,0.256,1.05,2.42,0.686,1.05
GCGACTGGGGCAAAGCAGGTTACCATGAGGTTGG,1.2,0.634,0.674,-0.402,0.455,2.99,-0.00664,-0.385
AGAATGAGGTTACCAAAGATCGGGGAAACGCTTG,0.666,1.91,1.43,1.5,2.5,2.71,0.699,-0.00618
CCTAGCAGGCGAATCTGGGTCACTCAAGGCTTGA,1.53,0.494,0.428,0.0113,0.669,2.71,0.222,-0.316
GCTGCTAGGTCAACTGATGGTCAGCTACAGCTCG,3.81,5.01,5.31,1.56,2.82,2.94,0.9,0.228
CGTCCAAGTTCAAGGTAACGTAACAGAAAGCAGC,2.23,2.83,3.21,4.37,2.15,2.6,1.66,3.39
ATATGTAGGTTAGCTGGGGTCATCCAGACTAGGC,4.24,4.41,3.52,1.31,5.97,5.2,3.24,4.34
ATCTCTAGATAAAGATAGTTCAGTGAATGCAAAT,0.48,0.16,0.499,-0.299,0.282,0.263,-0.124,0.668
GCAAGTTGGTCAGTAAAAGGTCACACACCGGTCG,5.2,5.36,4.48,0.685,5.47,3.61,1.82,1.96
AATACAGGGTCACTAGGCCTGAGTAGGTACGAAT,3.04,4.82,4.35,2.53,5.28,3.13,0.975,1.81
CGAACGAGGGCAGGAGTTGATAGCAAATGCCGAT,0.754,0.906,1.13,0.67,0.365,0.403,-0.595,0.281
TCATATAGGTAAAGGCGAAAGTCGAACGATATGA,-0.012,0.425,0.439,0.563,0.727,-0.186,-0.507,-0.251
GCTCGGAGGACAAGGTGAGAGCTTTGTCCGTAGA,0.56,0.159,0.805,-0.507,-0.256,1.5,0.465,-0.74
GGAACGAGGGCATTCGAGTTAATAGCATGGCGAT,0.504,1.33,1.59,2.83,1.09,3.22,-0.196,2.58
CGAACTACGTCATTGACAGGACAGTGAATAGTAA,0.0564,0.288,0.139,0.0473,0.152,0.0548,-0.0847,-0.012
TAGCCGAGGTCATGGGCCAGTATACCACGCGAAC,4.19,6.64,6.26,3.46,7.64,4.25,2.71,3.91
